Values without a mark were called inactive. Inconclusive results are not listed. Where a call stands in place of a potency, no number is given. Activity calls are given as the source filed them. Calls follow the shape of the dose curve; as a rule, active = well fitted curve in the direction sought with a large enough effect; inconclusive = small, poorly fitted or top-dose-only effect, or another doubt; inactive = no such curve, though single readings can be large; an effect the other way counts as inactive or inconclusive.
What was measured:
[1] = qHTS for Inhibitors of Plasmodium falciparum (DD2) proliferation (AID 504314);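 also: parasite DNA measured by SYBR Green fluorescence after red cell lysis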
Summary of the method: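 Normalization used 0.29 uM artemisinin as full inhibition and DMSO as baseline. Parasitized erythrocytes were exposed to compounds for 72 h (37C, 5% CO2), then lysed with saponin/Triton buffer containing SYBR Green I.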

[2] = qHTS for Inhibitors of Plasmodium falciparum (7G8) proliferation (AID 504316); also: nearly all actives have a fitted effect of over 65% in size; also: potency is read from the fitted curve at half-maximal effect
Summary of the method: (§1)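 Parasite growth measured as SYBR Green DNA fluorescence (ex 485, em 535 nm) after overnight lysis following 72 h culture at 37 °C, 0.3% parasitemia, 2.5% hematocrit. Values normalized against DMSO and 0.29 uM artemisinin controls, with plate-stack correction.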

[3] = qHTS for Inhibitors of Plasmodium falciparum (CP250) proliferation (AID 504320)
Summary of the method: as §1

[4] = qHTS for Inhibitors of Plasmodium falciparum (HB3) proliferation (AID 504318); also: nearly all actives have a fitted effect of over 60% in size; also: potency is read from the fitted curve at half-maximal effect
Summary of the method: as §1

[5] = target: Cytochrome P450 2C9 (Homo sapiens) (UniProt P11712); test: qHTS Assay for Inhibitors and Substrates of Cytochrome P450 2C9 (AID 883); also: nearly all actives have a fitted effect of over 60% in size
Cytochrome P450 2C9 (Homo sapiens), sequence (P11712 whole entry, looked up): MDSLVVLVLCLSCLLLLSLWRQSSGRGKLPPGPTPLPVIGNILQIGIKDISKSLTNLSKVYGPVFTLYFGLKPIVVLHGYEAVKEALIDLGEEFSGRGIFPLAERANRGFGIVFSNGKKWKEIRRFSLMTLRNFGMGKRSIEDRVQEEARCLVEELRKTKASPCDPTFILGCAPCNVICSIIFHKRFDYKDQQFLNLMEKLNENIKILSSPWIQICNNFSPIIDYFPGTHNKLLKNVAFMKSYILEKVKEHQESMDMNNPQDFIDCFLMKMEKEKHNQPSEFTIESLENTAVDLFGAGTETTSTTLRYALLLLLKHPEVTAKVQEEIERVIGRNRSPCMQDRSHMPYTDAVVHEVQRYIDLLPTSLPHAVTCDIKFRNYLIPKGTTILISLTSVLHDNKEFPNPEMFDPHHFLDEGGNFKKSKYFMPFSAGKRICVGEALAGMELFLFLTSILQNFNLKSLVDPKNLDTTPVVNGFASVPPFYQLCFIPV
Summary of the method: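 10nM CYP2C9 + 100uM Luciferin-H (=KM), 25mM KPO4; cpd 10 min 37C; NADPH regen, 60 min 37C; stop/detect with P450 Glo-Buffer 20 min; luminescence. Norm. to 57uM sulphaphenazole as full inhibition.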

[6] = target: Cytochrome P450 3A4 (Homo sapiens) (UniProt P08684); test: qHTS Assay for Inhibitors and Substrates of Cytochrome P450 3A4 (AID 884); also: potency is read from the fitted curve at half-maximal effect; nearly all actives have a fitted effect of over 50% in size
Cytochrome P450 3A4 (Homo sapiens), sequence (P08684 whole entry, looked up): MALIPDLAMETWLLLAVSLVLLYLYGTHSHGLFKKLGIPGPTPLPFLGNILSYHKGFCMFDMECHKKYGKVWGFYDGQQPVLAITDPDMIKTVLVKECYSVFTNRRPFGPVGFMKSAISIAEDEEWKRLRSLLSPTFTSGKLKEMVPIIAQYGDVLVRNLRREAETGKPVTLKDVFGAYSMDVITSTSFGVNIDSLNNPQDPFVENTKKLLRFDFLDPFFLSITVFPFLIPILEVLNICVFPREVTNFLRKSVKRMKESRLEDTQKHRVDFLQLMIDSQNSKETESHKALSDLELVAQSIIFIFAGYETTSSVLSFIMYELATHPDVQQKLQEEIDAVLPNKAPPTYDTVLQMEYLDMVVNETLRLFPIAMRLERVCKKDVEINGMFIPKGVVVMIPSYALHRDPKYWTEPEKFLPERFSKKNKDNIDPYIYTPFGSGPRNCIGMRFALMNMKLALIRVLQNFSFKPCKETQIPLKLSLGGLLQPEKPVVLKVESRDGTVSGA
Summary of the method: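 Luminescent readout of luciferin produced by CYP3A4 (20 nM) dealkylation of Luciferin-PPXE, 25 uM (its KM). NADPH-driven reaction ran 60 min at RT after 10 min compound preincubation; data scaled to 57 uM ketoconazole as 100% inhibition.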

[7] = target: Cytochrome P450 3A4 (Homo sapiens) (UniProt P08684); test: qHTS Assay for Activators of Cytochrome P450 3A4 (AID 885); also: nearly all actives have a fitted effect of over 65% in size
Summary of the method: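 Using 20nM recombinant human CYP3A4 in potassium phosphate (200mM), substrate Luciferin-PPXE at 25uM, luminescent luciferin detection followed a 60-min RT NADPH reaction; data scaled to 57 uM ketoconazole.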

[8] = target: Cytochrome P450 2D6 (Homo sapiens) (UniProt P10635); test: qHTS Assay for Inhibitors and Substrates of Cytochrome P450 2D6 (AID 891);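 also: luciferin methyl ether substrate demethylated by CYP2D6 with NADPH regeneration; nearly all actives have a fitted effect of over 60% in size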
Cytochrome P450 2D6 (Homo sapiens), sequence (P10635 whole entry, looked up): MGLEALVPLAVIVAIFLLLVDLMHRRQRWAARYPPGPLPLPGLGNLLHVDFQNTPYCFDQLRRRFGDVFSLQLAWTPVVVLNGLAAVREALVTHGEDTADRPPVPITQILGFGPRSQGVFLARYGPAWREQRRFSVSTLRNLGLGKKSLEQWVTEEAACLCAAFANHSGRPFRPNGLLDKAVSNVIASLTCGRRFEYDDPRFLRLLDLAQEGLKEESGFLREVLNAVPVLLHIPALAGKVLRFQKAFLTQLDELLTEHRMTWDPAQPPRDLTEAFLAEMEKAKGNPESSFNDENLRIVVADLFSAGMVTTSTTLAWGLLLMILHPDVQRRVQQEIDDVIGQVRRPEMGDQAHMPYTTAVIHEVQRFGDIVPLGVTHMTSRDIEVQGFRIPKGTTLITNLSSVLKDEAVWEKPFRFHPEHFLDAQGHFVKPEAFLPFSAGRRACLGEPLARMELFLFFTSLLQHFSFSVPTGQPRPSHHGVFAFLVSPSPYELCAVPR
Summary of the method: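 Luminescent read-out of luciferin formed by 5 nM human CYP2D6 demethylating 30 uM Luciferin-ME EGE (Km level) over 60 min at room temperature after NADPH regeneration addition. Data normalized to full inhibition by 1.43 uM quinidine.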

Question: For `COC(=O)C1=C(C(=O)OC)[C@@H]2N(C)c3ccc(OC)cc3[C@@]23C[C@@H](C(=O)OC)N(S(=O)(=O)c2ccc(C#N)cc2)C3=N1`, which Potency [1] is on record?
Answer: inactive

Question: What about the Potency [2] of the same molecule?
Answer: 1690 nM (active)

Question: What about the Potency [3] of the same molecule?
Answer: inactive

Question: With `C#CCCOC(=O)N1C2=NC(C(=O)OC)=C(C(=O)OC)[C@@H]3N(CC#CC)c4ccccc4[C@]23C[C@H]1C(=O)OC` as the molecule, how does the Potency [1] read?
Answer: inactive

Question: What about the Potency [4] of the same molecule?
Answer: inactive

Question: What about the Potency [3] of the same molecule?
Answer: inactive

Question: With `CCN1C(=O)N(C)[C@@H](c2ccccc2)C(C(=O)OC)=C1C` as the molecule, how does the Potency [1] read?
Answer: inactive

Question: What about the Potency [2] of the same molecule?
Answer: inactive

Question: What about the Potency [3] of the same molecule?
Answer: inactive

Question: What does the source list for `CC1(OC(=O)C2CCCC2)C(=O)C=C2C=C(c3ccsc3)N(CCc3c[nH]c4ccccc34)C=C2C1=O` (centres undefined)?
Answer: Potency [1]: inactive; Potency [2]: inactive; Potency [3]: inactive

Question: What does the source list for `COC(=O)CCC(=O)OC1(C)C(=O)C=C2C=C(C3CC3)N(CC3CC3)C=C2C1=O` (centres undefined)?
Answer: Potency [1]: inactive; Potency [4]: inactive

Question: Which Potency [1] does the source give for `COC(=O)C1=C(C(=O)OC)[C@@H]2Nc3ccccc3[C@@]23C[C@@H](C(=O)OC)N(C(=O)c2cc(C)oc2C)C3=N1` here?
Answer: inactive

Question: What about the Potency [2] of the same molecule?
Answer: 1690 nM (active)

Question: What about the Potency [4] of the same molecule?
Answer: 1690 nM (active)

Question: What about the Potency [3] of the same molecule?
Answer: inactive

Question: With `CCOC(=O)CCCNC(=O)N1CCc2nc(-c3ccc(OC)cc3C)c3c(c2C1)CO[C@@H](c1ccccc1)C3` as the molecule, how does the Potency [1] read?
Answer: inactive

Question: And the Potency [2]?
Answer: 1690 nM (active)

Question: What about the Potency [3] of the same molecule?
Answer: inactive

Question: What does the source list for `CCCCCCC(=O)Cc1cc(OC)c(OC)cc1C=C(C(=O)OCC)C(=O)OCC`?
Answer: Potency [5]: inactive; Potency [6]: 3160 nM (active); activity change, positive = activation [7]: -90.7% [at 11.4 µM]; Potency [8]: inactive; Potency [1]: inactive; Potency [2]: inactive; Potency [4]: inactive; Potency [3]: inactive

Question: With `CC#CCN1c2ccccc2[C@]23C[C@@H](C(=O)OC)N(S(=O)(=O)c4ccc([N+](=O)[O-])cc4)C2=NC(C(=O)OC)=C(C(=O)OC)[C@H]13` as the molecule, how does the Potency [1] read?
Answer: inactive

Question: What about the Potency [3] of the same molecule?
Answer: inactive

Question: Which Potency [1] does the source give for `CCCCn1c(C)cc2c(c1=O)[C@H]1O[C@](c3ccsc3)(Cc3ccccc31)O2` here?
Answer: inactive

Question: What about the Potency [2] of the same molecule?
Answer: 1690 nM (active)

Question: And the Potency [3]?
Answer: inactive

Question: Which Potency [1] does the source give for `COc1ccc2c(c1)O[C@@H](c1cccc(C(F)(F)F)c1)[C@H](OC(=O)N[C@H]1CCCc3ccccc31)C2=O` here?
Answer: inactive

Question: What about the Potency [4] of the same molecule?
Answer: inactive

Question: And the Potency [3]?
Answer: inactive

Question: Which results are given for `C[C@@H]1C[C@](C)(C(=O)c2ccc3ccccc3c2)C=C1c1ccc2ccccc2c1`?
Answer: Potency [1]: inactive; Potency [4]: inactive

Question: With `CC1(OC(=O)CCc2ccccc2)C(=O)C=C2C=C(c3ccc(C#N)cc3)N(Cc3ccco3)C=C2C1=O` (centres undefined) as the molecule, how does the Potency [1] read?
Answer: inactive

Question: And the Potency [2]?
Answer: inactive

Question: And the Potency [3]?
Answer: inactive

Question: Which Potency [1] does the source give for `CCC(=O)N1C2=C(c3ccccc3[C@@H]1CC(=O)Nc1ccc3ccccc3c1)[C@@H]1C(=O)N(c3ccccc3)C(=O)[C@@H]1[C@H](C)C2` here?
Answer: inactive

Question: What about the Potency [2] of the same molecule?
Answer: 1900 nM (active)

Question: And the Potency [3]?
Answer: inactive

Question: For `C=CCN1c2ccccc2[C@]23C[C@@H](C(=O)OC)N(S(=O)(=O)c4c(C)noc4C)C2=NC(C(=O)OC)=C(C(=O)OC)[C@H]13`, which Potency [1] is on record?
Answer: inactive

Question: And the Potency [4]?
Answer: inactive

Question: And the Potency [3]?
Answer: inactive

Question: For `COC(=O)C1=C(C(=O)OC)[C@@H]2N(C)c3ccc(OC)cc3[C@@]23C[C@@H](C(=O)OC)N(S(=O)(=O)c2ccc([N+](=O)[O-])cc2)C3=N1`, which Potency [1] is on record?
Answer: inactive

Question: What about the Potency [2] of the same molecule?
Answer: 1510 nM (active)

Question: What about the Potency [3] of the same molecule?
Answer: inactive

Question: For `COCCN1C=C2C(=O)C(C)(OC(=O)CCC(=O)OC)C(=O)C=C2C=C1C1CC1` (centres undefined), which Potency [1] is on record?
Answer: inactive

Question: What about the Potency [4] of the same molecule?
Answer: inactive

Question: With `CC(C)(C)N1C(=O)[C@@H]2[C@H]3[C@H](O)[C@H](O)CC(=NOCc4ccccc4)[C@H]3CC[C@H]2C1=O` as the molecule, how does the Potency [1] read?
Answer: inactive

Question: And the Potency [2]?
Answer: inactive

Question: And the Potency [3]?
Answer: inactive

Question: What does the source list for `COC(=O)CCC(=O)OC1(C)C(=O)C=C2C=C(C3CC3)N(CCc3ccccn3)C=C2C1=O` (centres undefined)?
Answer: Potency [1]: inactive; Potency [4]: inactive

Question: Which Potency [1] does the source give for `COC(=O)CCC(=O)OC1(C)C(=O)C=C2C=C(C3CC3)N(CCN3CCOCC3)C=C2C1=O` (centres undefined) here?
Answer: inactive

Question: What about the Potency [2] of the same molecule?
Answer: inactive

Question: What about the Potency [4] of the same molecule?
Answer: inactive

Question: And the Potency [3]?
Answer: inactive

Question: Which Potency [1] does the source give for `COC(=O)[C@@H](NC(=O)N1CCc2nc(COc3ccccc3)c3c(c2C1)CO[C@@H](C)C3)C(C)C` here?
Answer: inactive

Question: What about the Potency [2] of the same molecule?
Answer: 1690 nM (active)

Question: What about the Potency [3] of the same molecule?
Answer: inactive

Question: For `COC(=O)CCC(=O)OC1(C)C(=O)C2=CN(C3CCCC3)C(c3ccc(OC)cc3)=CC2=C(Br)C1=O` (centres undefined), which Potency [1] is on record?
Answer: inactive

Question: And the Potency [2]?
Answer: inactive

Question: What about the Potency [3] of the same molecule?
Answer: inactive

Question: Which Potency [1] does the source give for `CCCCS(=O)(=O)N1CCc2nc(COc3ccccc3)c3c(c2C1)CO[C@@H](C)C3` here?
Answer: inactive

Question: What about the Potency [2] of the same molecule?
Answer: inactive

Question: What about the Potency [4] of the same molecule?
Answer: inactive

Question: And the Potency [3]?
Answer: inactive

Question: What does the source list for `COCCN1C=C2C(=O)C(C)(OC(=O)CCc3ccccc3)C(=O)C=C2C=C1c1ccc(C#N)cc1` (centres undefined)?
Answer: Potency [1]: inactive; Potency [2]: inactive; Potency [4]: inactive; Potency [3]: inactive

Question: With `CC(C)(C)OC(=O)NCCCC1=CC2=CC(=O)C(C)(OC(=O)c3cccs3)C(=O)C2=CO1` (centres undefined) as the molecule, how does the Potency [1] read?
Answer: inactive

Question: What about the Potency [2] of the same molecule?
Answer: inactive

Question: And the Potency [4]?
Answer: inactive

Question: And the Potency [3]?
Answer: inactive

Question: For `CCOC(=O)CN1C(=O)N[C@@H](CCc2ccccc2)[C@H](C(C)=O)[C@H]1C`, which Potency [1] is on record?
Answer: inactive

Question: And the Potency [2]?
Answer: inactive

Question: And the Potency [4]?
Answer: inactive

Question: And the Potency [3]?
Answer: inactive
